# The supplement of paper PMC4466140
# How the values were obtained:
# Assay in all cases: SPOT peptide array binding signal intensity (averaged, normalized) (arbitrary units (background-subtracted, floor 0; scale differs between SH3 domains)); higher = stronger binding of the SH3 domain to the peptide
# AgAbp1 = molecular target: AgAbp1
# Summary of the method: (§1)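 Binding signal refers to normalized, background-subtracted spot intensity averaged over replicates, expressed in arbitrary units that differ between domains. GST-fused SH3 domains from four yeast species were incubated at 10 μg/ml overnight at 4°C on cellulose membranes of synthetic 15-mer peptides with cysteines replaced by serines. Bound protein was detected with anti-GST antibody, an HRP anti-mouse secondary and luminol, and quantified with Genespotter.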
# AgBbc1 = molecular target: AgBbc1
# Summary of the method: as §1
# AgBem1-D1 = molecular target: AgBem1-D1
# Summary of the method: as §1
# AgBzz1-D1 = molecular target: AgBzz1-D1
# Summary of the method: as §1
# AgBzz1-D2 = molecular target: AgBzz1-D2
# Summary of the method: as §1
# AgCyk3 = molecular target: AgCyk3
# Summary of the method: as §1
# AgFus1 = molecular target: AgFus1
# Summary of the method: as §1
# AgHof1 = molecular target: AgHof1
# Summary of the method: as §1
# AgHse1 = molecular target: AgHse1
# Summary of the method: as §1
# AgLsb1 = molecular target: AgLsb1
# Summary of the method: as §1
# AgLsb4 = molecular target: AgLsb4
# Summary of the method: as §1
# AgMyo5 = molecular target: AgMyo5
# Summary of the method: as §1
# AgNbp2 = molecular target: AgNbp2
# Summary of the method: as §1
# AgRvs167 = molecular target: AgRvs167
# Summary of the method: as §1
# AgSho1 = molecular target: AgSho1
# Summary of the method: as §1
# AgSla1-D1-D2 = molecular target: AgSla1-D1-D2
# Summary of the method: as §1
# AgSla1-D3 = molecular target: AgSla1-D3
# Summary of the method: as §1
# CaAbp1-D1 = molecular target: CaAbp1-D1
# Summary of the method: as §1
# CaAbp1-D2 = molecular target: CaAbp1-D2
# Summary of the method: as §1
# CaBbc1 = molecular target: CaBbc1
# Summary of the method: as §1
# CaBem1-D1 = molecular target: CaBem1-D1
# Summary of the method: as §1
# CaBzz1-D1 = molecular target: CaBzz1-D1
# Summary of the method: as §1
# CaBzz1-D2 = molecular target: CaBzz1-D2
# Summary of the method: as §1
# CaCyk3 = molecular target: CaCyk3
# Summary of the method: as §1
# CaFus1 = molecular target: CaFus1
# Summary of the method: as §1
# CaHof1 = molecular target: CaHof1
# Summary of the method: as §1
# CaHse1 = molecular target: CaHse1
# Summary of the method: as §1
# CaLsb1 = molecular target: CaLsb1
# Summary of the method: as §1
# CaLsb4 = molecular target: CaLsb4
# Summary of the method: as §1
# CaMyo5 = molecular target: CaMyo5
# Summary of the method: as §1
# CaNbp2 = molecular target: CaNbp2
# Summary of the method: as §1
# CaRvs167 = molecular target: CaRvs167
# Summary of the method: as §1
# CaRvs167-3 = molecular target: CaRvs167-3
# Summary of the method: as §1
# CaSho1 = molecular target: CaSho1
# Summary of the method: as §1
# CaSla1-D1-D2 = molecular target: CaSla1-D1-D2
# Summary of the method: as §1
# CaSla1-D3 = molecular target: CaSla1-D3
# Summary of the method: as §1
# ScAbp1 = molecular target: ScAbp1
# Summary of the method: as §1
# ScBbc1 = molecular target: ScBbc1
# Summary of the method: as §1
# ScBem1-D1 = molecular target: ScBem1-D1
# Summary of the method: as §1
# ScBzz1-D1 = molecular target: ScBzz1-D1
# Summary of the method: as §1
# ScBzz1-D2 = molecular target: ScBzz1-D2
# Summary of the method: as §1
# ScCyk3 = molecular target: ScCyk3
# Summary of the method: as §1
# ScFus1 = molecular target: ScFus1
# Summary of the method: as §1
# ScHof1 = molecular target: ScHof1
# Summary of the method: as §1
# ScHse1 = molecular target: ScHse1
# Summary of the method: as §1
# ScLsb1 = molecular target: ScLsb1
# Summary of the method: as §1
# ScLsb2 = molecular target: ScLsb2
# Summary of the method: as §1
# ScLsb3 = molecular target: ScLsb3
# Summary of the method: as §1
# ScLsb4 = molecular target: ScLsb4
# Summary of the method: as §1
# ScMyo3 = molecular target: ScMyo3
# Summary of the method: as §1
# ScMyo5 = molecular target: ScMyo5
# Summary of the method: as §1
# ScNbp2 = molecular target: ScNbp2
# Summary of the method: as §1
# ScPex13 = molecular target: ScPex13
# Summary of the method: as §1
# ScRvs167 = molecular target: ScRvs167
# Summary of the method: as §1
# ScSho1 = molecular target: ScSho1
# Summary of the method: as §1
# ScSla1-D1-D2 = molecular target: ScSla1-D1-D2
# Summary of the method: as §1
# ScSla1-D3 = molecular target: ScSla1-D3
# Summary of the method: as §1
# SpAbp1-D1 = molecular target: SpAbp1-D1
# Summary of the method: as §1
# SpBbc1 = molecular target: SpBbc1
# Summary of the method: as §1
# SpBzz1-D1 = molecular target: SpBzz1-D1
# Summary of the method: as §1
# SpBzz1-D2 = molecular target: SpBzz1-D2
# Summary of the method: as §1
# SpCyk3 = molecular target: SpCyk3
# Summary of the method: as §1
# SpHof1 = molecular target: SpHof1
# Summary of the method: as §1
# SpHof1-2 = molecular target: SpHof1-2
# Summary of the method: as §1
# SpHof1-3 = molecular target: SpHof1-3
# Summary of the method: as §1
# SpHse1 = molecular target: SpHse1
# Summary of the method: as §1
# SpLsb1 = molecular target: SpLsb1
# Summary of the method: as §1
# SpLsb4 = molecular target: SpLsb4
# Summary of the method: as §1
# SpMyo1 = molecular target: SpMyo1
# Summary of the method: as §1
# SpNbp2 = molecular target: SpNbp2
# Summary of the method: as §1
# SpPex13 = molecular target: SpPex13
# Summary of the method: as §1
# SpRvs167 = molecular target: SpRvs167
# Summary of the method: as §1
# SpSla1-D1-D2 = molecular target: SpSla1-D1-D2
# Summary of the method: as §1
# SpSla1-D3 = molecular target: SpSla1-D3
# Summary of the method: as §1
binder,measurement,setting,value
APKREAPKPPANTSP,SPOT peptide array binding signal intensity,AgAbp1,1
same,SPOT peptide array binding signal intensity,AgBbc1,112
same,SPOT peptide array binding signal intensity,AgBem1-D1,34
same,SPOT peptide array binding signal intensity,AgBzz1-D1,178
same,SPOT peptide array binding signal intensity,AgBzz1-D2,2.5
same,SPOT peptide array binding signal intensity,AgCyk3,≤ 0
same,SPOT peptide array binding signal intensity,AgFus1,≤ 0
same,SPOT peptide array binding signal intensity,AgHof1,6
same,SPOT peptide array binding signal intensity,AgHse1,≤ 0
same,SPOT peptide array binding signal intensity,AgLsb1,4.5
same,SPOT peptide array binding signal intensity,AgLsb4,≤ 0
same,SPOT peptide array binding signal intensity,AgMyo5,265
same,SPOT peptide array binding signal intensity,AgNbp2,382
same,SPOT peptide array binding signal intensity,AgRvs167,≤ 0
same,SPOT peptide array binding signal intensity,AgSho1,≤ 0
same,SPOT peptide array binding signal intensity,AgSla1-D1-D2,≤ 0
same,SPOT peptide array binding signal intensity,AgSla1-D3,8
same,SPOT peptide array binding signal intensity,CaAbp1-D1,6
same,SPOT peptide array binding signal intensity,CaAbp1-D2,11
same,SPOT peptide array binding signal intensity,CaBbc1,251
same,SPOT peptide array binding signal intensity,CaBem1-D1,14
same,SPOT peptide array binding signal intensity,CaBzz1-D1,2040
same,SPOT peptide array binding signal intensity,CaBzz1-D2,2090
same,SPOT peptide array binding signal intensity,CaCyk3,≤ 0
same,SPOT peptide array binding signal intensity,CaFus1,18
same,SPOT peptide array binding signal intensity,CaHof1,≤ 0
same,SPOT peptide array binding signal intensity,CaHse1,1.5
same,SPOT peptide array binding signal intensity,CaLsb1,≤ 0
same,SPOT peptide array binding signal intensity,CaLsb4,≤ 0
same,SPOT peptide array binding signal intensity,CaMyo5,1.75
same,SPOT peptide array binding signal intensity,CaNbp2,1520
same,SPOT peptide array binding signal intensity,CaRvs167,0.5
same,SPOT peptide array binding signal intensity,CaRvs167-3,2
same,SPOT peptide array binding signal intensity,CaSho1,≤ 0
same,SPOT peptide array binding signal intensity,CaSla1-D1-D2,106
same,SPOT peptide array binding signal intensity,CaSla1-D3,0.25
same,SPOT peptide array binding signal intensity,ScAbp1,≤ 0
same,SPOT peptide array binding signal intensity,ScBbc1,156
same,SPOT peptide array binding signal intensity,ScBem1-D1,4.5
same,SPOT peptide array binding signal intensity,ScBzz1-D1,348
same,SPOT peptide array binding signal intensity,ScBzz1-D2,5
same,SPOT peptide array binding signal intensity,ScCyk3,≤ 0
same,SPOT peptide array binding signal intensity,ScFus1,≤ 0
same,SPOT peptide array binding signal intensity,ScHof1,≤ 0
same,SPOT peptide array binding signal intensity,ScHse1,≤ 0
same,SPOT peptide array binding signal intensity,ScLsb1,≤ 0
same,SPOT peptide array binding signal intensity,ScLsb2,≤ 0
same,SPOT peptide array binding signal intensity,ScLsb3,4.5
same,SPOT peptide array binding signal intensity,ScLsb4,≤ 0
same,SPOT peptide array binding signal intensity,ScMyo3,616
same,SPOT peptide array binding signal intensity,ScMyo5,414
same,SPOT peptide array binding signal intensity,ScNbp2,1140
same,SPOT peptide array binding signal intensity,ScPex13,47.8
same,SPOT peptide array binding signal intensity,ScRvs167,1
same,SPOT peptide array binding signal intensity,ScSho1,≤ 0
same,SPOT peptide array binding signal intensity,ScSla1-D1-D2,738
same,SPOT peptide array binding signal intensity,ScSla1-D3,16.2
same,SPOT peptide array binding signal intensity,SpAbp1-D1,15
same,SPOT peptide array binding signal intensity,SpBbc1,1
same,SPOT peptide array binding signal intensity,SpBzz1-D1,86
same,SPOT peptide array binding signal intensity,SpBzz1-D2,0.25
same,SPOT peptide array binding signal intensity,SpCyk3,≤ 0
same,SPOT peptide array binding signal intensity,SpHof1,≤ 0
same,SPOT peptide array binding signal intensity,SpHof1-2,≤ 0
same,SPOT peptide array binding signal intensity,SpHof1-3,6.25
same,SPOT peptide array binding signal intensity,SpHse1,3.5
same,SPOT peptide array binding signal intensity,SpLsb1,≤ 0
same,SPOT peptide array binding signal intensity,SpLsb4,≤ 0
same,SPOT peptide array binding signal intensity,SpMyo1,1270
same,SPOT peptide array binding signal intensity,SpNbp2,1
same,SPOT peptide array binding signal intensity,SpPex13,≤ 0
same,SPOT peptide array binding signal intensity,SpRvs167,2.67
same,SPOT peptide array binding signal intensity,SpSla1-D1-D2,≤ 0
same,SPOT peptide array binding signal intensity,SpSla1-D3,0.5
